From PubChem BioAssay (NCI)
Several values for one entry are separate records, joined by “and”; a condition that tells them apart may be missing. Identical values can stand only once. This is part of a sample that, as a whole, favours compounds with a hit. Of some 83,000 tested, about 20% had one in any assay.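 How to read the values: 0–100, growth inhibition (40 = 60% inhibited); 0, no net growth; -100 to 0, cell death (-40 = 40% of starting cells died; -100 = all dead).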 Activity calls are given as the source filed them. How the source made its calls: active means growth percent below 10; inactive means the rest.

Each molecule was assayed on MDA-MB-468 breast (assay: NCI-60 one-dose screen, 48 h (100 = growth as untreated, 0 = no growth, -100 = all killed)). Conditions: 10 µM unless noted.

**Q.** Which growth does the source give for `CCCCCc1c(C)[nH]c(/C=C2\N=C(c3ccc[nH]3)C=C2Oc2ccccc2)c1C` here?
**A.** -59.3% [100 µM] (active)

**Q.** With `O=C(Cn1cc(CSc2nc3ccccc3o2)nn1)Nc1ccc([N+](=O)[O-])cc1` as the molecule, how does the growth read?
**A.** 98.7% (inactive)

**Q.** How did the growth turn out when `Cc1ccc(-c2nc3nc(-c4ccc(F)cc4)nc(N4CCNCC4)c3o2)cc1` was run?
**A.** 54.3% (inactive)

**Q.** Which growth does the source give for `COc1ccc(NC(N)=NCCCOc2ccc(F)cc2)cc1` here?
**A.** 66.2% (inactive)

**Q.** With `CC[C@@H](C(=O)[C@@H](C)[C@@H](O)[C@H](C)[C@@H]1O[C@@H]([C@@H](CC)C(=O)N(CC)CC)CC[C@@H]1C)C1O[C@]2(C=CC(=O)[C@]3(CC[C@@](C)([C@H]4CC[C@](O)(CC)[C@H](C)O4)O3)O2)[C@H](C)C[C@@H]1C` (stereo partly drawn) as the molecule, how does the growth read?
**A.** -12.9% (active)

**Q.** `COc1ccc(-c2nc3sccn3c2-c2ccnc(NCCCNS(=O)(=O)c3ccc(C)cc3)n2)cc1` was tested. Which growth did it give?
**A.** 37.9% (inactive)

**Q.** Which growth does the source give for `O=C(Nc1ccc(Cl)c(Cl)c1)NC(CO)(CO)CO` here?
**A.** 95.9% (inactive)

**Q.** For `C=C1C(=O)O[C@H]2[C@H]1CC/C(CNC(=O)/C=C/c1cc(OC)c(OC)c(OC)c1)=C\CC[C@@]1(C)O[C@@H]21`, which growth is on record?
**A.** -57.6% (active)

**Q.** With `CSc1nc2c(c(=O)[nH]1)N=C1c3ccccc3C(=O)C1C(c1ccc(F)cc1)N2` (stereo not drawn) as the molecule, how does the growth read?
**A.** 21.7% (inactive)

**Q.** `Cc1nn(-c2ccc(-c3ccc(OC(F)(F)F)cc3)cc2)c2nc(Cc3ccccc3)nc(N)c12` was tested. Which growth did it give?
**A.** 46% (inactive)

**Q.** With `CC(C)CNC(=O)c1ccccc1C(=O)NC1(C(=O)NCC(C)C)CCCC1` as the molecule, how does the growth read?
**A.** 101% (inactive) and 121% (inactive)

**Q.** Which growth does the source give for `COC(=O)/C=C1\S/C(=N\NC(=O)c2cc3ccc2/C=C\c2ccc(cc2)/C=C\3)N(c2ccccc2)C1=O` here?
**A.** -0.388% (active)

**Q.** How did the growth turn out when `CC[C@@]1(C(N)=O)CC2C=CC1C2` (stereo partly drawn) was run?
**A.** 103% (inactive)

**Q.** `O=C(O)[C@@H]1c2ccccc2-c2ccccc2[C@H]1C(=O)O` was tested. Which growth did it give?
**A.** 97.5% (inactive)

**Q.** For `COc1ccc(OCC(=O)OC(C)C)cc1`, which growth is on record?
**A.** 84.3% (inactive)

**Q.** How did the growth turn out when `CN1CCC(=C2c3ccccc3C=Cc3ccccc32)CC1` was run?
**A.** 36% (inactive)

**Q.** For `O=[N+]([O-])c1ccc(S(=O)Cc2ccccc2)c([N+](=O)[O-])c1` (stereo not drawn), which growth is on record?
**A.** -56% (active) and -64.1% (active)

**Q.** `O=C(NCCNC(=O)c1ccc(F)cc1)Nc1ccc(-n2cc(-c3ccncc3)c(-c3ccc(Cl)c(O)c3)n2)cc1` was tested. Which growth did it give?
**A.** -35.9% (active)

**Q.** How did the growth turn out when `Cc1ccc(Nc2cc(Cl)c([N+](=O)[O-])cc2[N+](=O)[O-])cc1` was run?
**A.** -65.8% (active)

**Q.** With `O=C(Nc1ccc(NCCN2CCOCC2)nc1)c1ccc([N+](=O)[O-])cc1` as the molecule, how does the growth read?
**A.** 104% (inactive)

**Q.** For `C/C(=C\C(=O)c1ccc(Cl)cc1)c1ccc(Cl)cc1`, which growth is on record?
**A.** 5.65% (active)

**Q.** For `CS(=O)(=O)Nc1cncc(-c2ccc3ncnc(Nc4ccc(F)c(Cl)c4)c3c2)c1`, which growth is on record?
**A.** -30.3% (active)

**Q.** `O=c1c2c([nH]c3ccccc13)CCCC2` was tested. Which growth did it give?
**A.** 88.2% (inactive) and 14.6% (inactive)

**Q.** `O=C(O)c1ccc2c(c1Cl)C(=O)c1ccccc1C2=O` was tested. Which growth did it give?
**A.** 88.9% (inactive)

**Q.** `CN1C(=O)/C(=C/c2nc(-c3cccc(F)c3)n3ccccc23)c2ccccc21` was tested. Which growth did it give?
**A.** 101% (inactive)

**Q.** `Clc1ccc(C2=NN(c3ccccc3)[C@H](c3cn(-c4ccccc4)nc3-c3ccccc3)C2)cc1` was tested. Which growth did it give?
**A.** 109% (inactive)

**Q.** `COc1cc(-c2cc(/C=C3\C(=O)Nc4ccccc43)[nH]n2)cc(OC)c1OC` was tested. Which growth did it give?
**A.** 82% (inactive)

**Q.** With `O=C(CN1C(=O)/C(=C/c2ccco2)SC1=S)NCCc1c[nH]c2ccc(F)cc12` as the molecule, how does the growth read?
**A.** 105% (inactive)
